The panel holds about 83,000 compounds, 20% with a hit somewhere; the sample as a whole holds those more often.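 Values shown are percent growth following 48 h exposure of cells in 96-well plates to a single concentration of compound; below 10 was considered active.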 Values without a mark were called inactive. Active and inactive are the calls of the source.
These molecules were tested on SNB-75 CNS (assay: NCI-60 one-dose screen, 48 h (100 = growth as untreated, 0 = no growth, -100 = all killed)). Conditions: 10 µM unless noted.
Molecule `COc1ccc(-c2nn(-c3ccccc3)cc2/C=C/C(=O)c2ccc(NC(=O)CCCCCCC(=O)NO)cc2)cc1` has a growth of 96.6%. With `O=C(NCCCNc1cc(-c2cn(-c3ccccc3)nc2-c2cccc(O)c2)ccn1)Nc1cccc(C(F)(F)F)c1` the growth was 45%. Work on `Cc1[nH]nc2ccc(-c3nc4cnc(N5CCN(C)CC5)cn4c3Nc3ccc(F)cc3Br)cc12` yielded a growth of 82.7%. `C#Cc1ccc(NC(=O)c2ccc(/C=C/C(=O)c3nccn3C)cc2)c(F)c1` showed a growth of 17.7%. `O=C(Nc1ccc(F)cc1)c1cc(-c2ccc(F)cc2F)ccc1O` was tested, and the growth was 7.01% (active). With `Oc1ccc(CSc2nnc(-c3ccc(Oc4ccccc4)cc3)o2)c2cccnc12` the growth was -25.3% (active). `Cc1ccc(NC(=O)c2ccc(CN3CCN(C)CC3)c(C(F)(F)F)c2)cc1Oc1ccc(-c2[nH]nc3ncnc(N)c23)cc1` was tested, and the growth was 93.3%. `N#Cc1c(NC(=O)c2ccccc2C(F)(F)F)sc2c1CCC(=O)C2` showed a growth of 20.1%. `CCN(CC)c1ccc2cc(C(=O)NCCOCCOCCOCCn3cc(CCC(=O)Nc4ccc(C(=O)c5ccc(NC(=O)OC(C)(C)C)cc5)cc4)nn3)c(=O)oc2c1` showed a growth of 94.6%. Work on `CS(=O)(=O)c1ccc(-c2nn(-c3ccccc3)cc2/C=N/NC(=O)c2ccncc2)cc1` yielded a growth of 89%. Work on `Cc1ccc(S(=O)(=O)N/N=C/c2cn(-c3ccc(F)cc3)nc2-c2ccc(S(C)(=O)=O)cc2)cc1` yielded a growth of 110%. `CS(=O)(=O)c1ccc(-c2nn(-c3ccccc3)cc2/C=C/C(=O)c2ccc(Br)cc2)cc1` was tested, and the growth was 107%. `O=C(NCCCNc1cc(-c2cn(-c3ccccc3)nc2-c2cccc(O)c2)ccn1)Nc1ccc(F)cc1` was tested, and the growth was 6.84% (active). Work on `CN1C(=O)N(C)C2C1NN=c1s/c(=C\c3ccccn3)c(=O)n12` (centres undefined) yielded a growth of 93%. With `Fc1ccc(-c2cc3nc(C(Cl)Cl)nc(-c4cccs4)n3n2)cc1` the growth was 69.8%. Work on `COc1ccc([C@H]2c3[nH]c4ccccc4c3C[C@@H]3C(=O)N(C4CCN(Cc5ccccc5)CC4)CC(=O)N23)c(OC)c1` yielded a growth of 83.1%. Work on `Cn1ccnc1C(=O)/C=C/c1ccc(C(=O)Nc2ccc(NC(=O)CCNC(=O)c3csc(Br)n3)cc2)cc1` yielded a growth of 71.2%. For `Cc1nn(-c2ccccc2)cc1/C=N/Nc1nc(Nc2ccccc2)nc(Nc2ccc(S(N)(=O)=O)cc2)n1`, the growth was 44.8%. `COc1ccc(N2C(=O)c3cc(OC)c(OC)cc3NC2SCc2ccccc2)cc1` (centres undefined) was tested, and the growth was 112%. With `Cc1cc2nc(C(Cl)Cl)nc(-c3ccco3)n2n1` the growth was 94.5%. Work on `COc1ccc(S(=O)(=O)NCCCNc2nccc(-n3cnc4ccccc43)n2)cc1` yielded a growth of 88.2%. In the case of `O=C(NCCCNc1cc(-c2cn(-c3ccccc3)nc2-c2cccc(O)c2)ccn1)Nc1cc(C(F)(F)F)cc(C(F)(F)F)c1`, the growth is reported as 64.2%. For `Cc1ccc(NC(=O)c2ccc(CN3CCN(C)CC3)c(I)c2)cc1Oc1ccc(-c2[nH]nc3ncnc(N)c23)cc1`, the growth was 100%. `Cc1ccc(-n2cc(/C=C/C(=O)c3ccc(S(C)(=O)=O)cc3)c(-c3ccc(S(C)(=O)=O)cc3)n2)cc1` gave a growth of 102%. `COc1cc(/C=C/C(=O)c2ccc(NC(=O)CSc3nnc(-c4ccc5nc(-c6ccccc6)[nH]c5c4)o3)cc2)cc(OC)c1OC` gave a growth of 81.1%. `O=c1oc2ccc(-c3ccc(F)cc3F)cc2c(=O)n1-c1cccc(C(F)(F)F)c1` showed a growth of 15.5%. Molecule `C#CCOc1ccccc1C(Nc1ccccc1)c1nnnn1C1CCCCC1` (centres undefined) has a growth of 102%. In the case of `NCCN1CCN(c2nc(-c3ccccc3)nc3nc(-c4ccccc4)oc23)CC1`, the growth is reported as -77.1% (active). In the case of `CN1C(=O)N(C)C2Nn3c(s/c(=C\c4ccccn4)c3=O)=NC21` (centres undefined), the growth is reported as 105%. With `CNC(=O)c1cc(N2CCc3cc(NC(=O)Nc4ccc(Cl)c(Cl)c4)ccc32)ccn1` the growth was 87.9%. `NS(=O)(=O)c1ccc(-n2cc(CC=O)nn2)cc1` showed a growth of 90.1%. `COc1ccc(N)cc1C(=O)Nc1cccc(-c2cc(=O)c3c(OC)c(OC)c(OC)cc3o2)c1` showed a growth of 93.1%. Work on `O=C(CSc1nnc(-c2ccc(Cl)cc2)n1-c1ccccc1)Nc1ccc(F)cc1` yielded a growth of 117%. `O=C(c1cccc(F)c1)n1ccc2cc(NC(=S)Nc3cccnc3)ccc21` was tested, and the growth was 90.6%. `O=C(O)c1ccc(-n2cc(CNc3ccc(Cl)cc3)c(-c3ccc(F)cc3)n2)cc1` was tested, and the growth was 131%. In the case of `CCC(CC)N1C(=O)/C(=c2\sc3n(c2=O)C2C(NN=3)N(CC)C(=O)N2CC)c2ccccc21` (centres undefined), the growth is reported as -4.75% (active).

The molecules below were run on SNB-19 CNS in the same assay as above. Conditions: 10 µM unless noted.
In the case of `COc1ccc(-c2nn(-c3ccccc3)cc2/C=C/C(=O)c2ccc(NC(=O)CCCCCCC(=O)NO)cc2)cc1`, the growth is reported as 106%. Work on `O=C(NCCCNc1cc(-c2cn(-c3ccccc3)nc2-c2cccc(O)c2)ccn1)Nc1cccc(C(F)(F)F)c1` yielded a growth of 42.8%. `Cc1[nH]nc2ccc(-c3nc4cnc(N5CCN(C)CC5)cn4c3Nc3ccc(F)cc3Br)cc12` showed a growth of 45.4%. With `O=C(/C=C/c1cccc(O)c1)c1ccc(O)cc1` the growth was 74.9%. `C#Cc1ccc(NC(=O)c2ccc(/C=C/C(=O)c3nccn3C)cc2)c(F)c1` gave a growth of 23%. In the case of `O=C(Nc1ccc(F)cc1)c1cc(-c2ccc(F)cc2F)ccc1O`, the growth is reported as 8.06% (active). Work on `Oc1ccc(CSc2nnc(-c3ccc(Oc4ccccc4)cc3)o2)c2cccnc12` yielded a growth of 17.3%. `Cc1ccc(NC(=O)c2ccc(CN3CCN(C)CC3)c(C(F)(F)F)c2)cc1Oc1ccc(-c2[nH]nc3ncnc(N)c23)cc1` was tested, and the growth was 99.2%. `N#Cc1c(NC(=O)c2ccccc2C(F)(F)F)sc2c1CCC(=O)C2` gave a growth of 15.5%. `CCN(CC)c1ccc2cc(C(=O)NCCOCCOCCOCCn3cc(CCC(=O)Nc4ccc(C(=O)c5ccc(NC(=O)OC(C)(C)C)cc5)cc4)nn3)c(=O)oc2c1` was tested, and the growth was 75.7%. `CS(=O)(=O)c1ccc(-c2nn(-c3ccccc3)cc2/C=N/NC(=O)c2ccncc2)cc1` gave a growth of 96.5%. With `Cc1ccc(S(=O)(=O)N/N=C/c2cn(-c3ccc(F)cc3)nc2-c2ccc(S(C)(=O)=O)cc2)cc1` the growth was 97.1%. `CS(=O)(=O)c1ccc(-c2nn(-c3ccccc3)cc2/C=C/C(=O)c2ccc(Br)cc2)cc1` was tested, and the growth was 85.6%. In the case of `O=C(NCCCNc1cc(-c2cn(-c3ccccc3)nc2-c2cccc(O)c2)ccn1)Nc1ccc(F)cc1`, the growth is reported as 26.9%. Molecule `CN1C(=O)N(C)C2C1NN=c1s/c(=C\c3ccccn3)c(=O)n12` (centres undefined) has a growth of 96.8%. In the case of `Fc1ccc(-c2cc3nc(C(Cl)Cl)nc(-c4cccs4)n3n2)cc1`, the growth is reported as 9.61% (active). `COc1ccc([C@H]2c3[nH]c4ccccc4c3C[C@@H]3C(=O)N(C4CCN(Cc5ccccc5)CC4)CC(=O)N23)c(OC)c1` showed a growth of 83.1%. Work on `Cn1ccnc1C(=O)/C=C/c1ccc(C(=O)Nc2ccc(NC(=O)CCNC(=O)c3csc(Br)n3)cc2)cc1` yielded a growth of 60.6%. In the case of `Cc1nn(-c2ccccc2)cc1/C=N/Nc1nc(Nc2ccccc2)nc(Nc2ccc(S(N)(=O)=O)cc2)n1`, the growth is reported as 7.01% (active). `COCCC[C@H]1O[C@@](O)([C@H](C)[C@@H]2CC(OC)C(O)/C=C(C)/C=C(C)/C=C(\C)C(OC3O[C@@H](C)[C@H](O)C(O)[C@@H]3O)C(C)/C=C(C)/C=C(OC)/C=C(\C)C(=O)O2)C(OC)C(O)[C@]1(C)O[C@H]1C[C@@H](O)[C@H](O[C@H]2C[C@](C)(O)[C@H](O)C(C)O2)C(C)O1` (some centres undefined) gave a growth of 38.8%. Work on `COc1ccc(N2C(=O)c3cc(OC)c(OC)cc3NC2SCc2ccccc2)cc1` (centres undefined) yielded a growth of 109%. With `Cc1cc2nc(C(Cl)Cl)nc(-c3ccco3)n2n1` the growth was 62.8%. `COc1ccc(S(=O)(=O)NCCCNc2nccc(-n3cnc4ccccc43)n2)cc1` gave a growth of 100%. In the case of `O=C(NCCCNc1cc(-c2cn(-c3ccccc3)nc2-c2cccc(O)c2)ccn1)Nc1cc(C(F)(F)F)cc(C(F)(F)F)c1`, the growth is reported as 68.5%. `Cc1ccc(NC(=O)c2ccc(CN3CCN(C)CC3)c(I)c2)cc1Oc1ccc(-c2[nH]nc3ncnc(N)c23)cc1` gave a growth of 96.5%. Molecule `Cc1ccc(-n2cc(/C=C/C(=O)c3ccc(S(C)(=O)=O)cc3)c(-c3ccc(S(C)(=O)=O)cc3)n2)cc1` has a growth of 89.8%. Work on `COc1cc(/C=C/C(=O)c2ccc(NC(=O)CSc3nnc(-c4ccc5nc(-c6ccccc6)[nH]c5c4)o3)cc2)cc(OC)c1OC` yielded a growth of 84.4%. In the case of `O=c1oc2ccc(-c3ccc(F)cc3F)cc2c(=O)n1-c1cccc(C(F)(F)F)c1`, the growth is reported as 9.99% (active). `C#CCOc1ccccc1C(Nc1ccccc1)c1nnnn1C1CCCCC1` (centres undefined) showed a growth of 94.7%. For `NCCN1CCN(c2nc(-c3ccccc3)nc3nc(-c4ccccc4)oc23)CC1`, the growth was -19.7% (active). In the case of `CN1C(=O)N(C)C2Nn3c(s/c(=C\c4ccccn4)c3=O)=NC21` (centres undefined), the growth is reported as 100%. `CNC(=O)c1cc(N2CCc3cc(NC(=O)Nc4ccc(Cl)c(Cl)c4)ccc32)ccn1` gave a growth of 81.4%. For `NS(=O)(=O)c1ccc(-n2cc(CC=O)nn2)cc1`, the growth was 102%. In the case of `COc1ccc(N)cc1C(=O)Nc1cccc(-c2cc(=O)c3c(OC)c(OC)c(OC)cc3o2)c1`, the growth is reported as 76.6%. For `O=C(CSc1nnc(-c2ccc(Cl)cc2)n1-c1ccccc1)Nc1ccc(F)cc1`, the growth was 59.7%. `O=C(c1cccc(F)c1)n1ccc2cc(NC(=S)Nc3cccnc3)ccc21` gave a growth of 86.5%. Work on `O=C(O)c1ccc(-n2cc(CNc3ccc(Cl)cc3)c(-c3ccc(F)cc3)n2)cc1` yielded a growth of 96.5%. Work on `CCC(CC)N1C(=O)/C(=c2\sc3n(c2=O)C2C(NN=3)N(CC)C(=O)N2CC)c2ccccc21` (centres undefined) yielded a growth of 26.4%.

From PubChem BioAssay (NCI)
